# Results as given in ChEMBL document CHEMBL2218924, “A broad activity screen in support of a chemogenomic map for kinase signalling research and drug discovery” (Biochem J, 2013).
# Target: MAP kinase-interacting serine/threonine-protein kinase 2 (Homo sapiens) (UniProt Q9HBH9)
# Details: at 10 µM
# MAP kinase-interacting serine/threonine-protein kinase 2 (Homo sapiens), sequence (Q9HBH9 whole entry, looked up): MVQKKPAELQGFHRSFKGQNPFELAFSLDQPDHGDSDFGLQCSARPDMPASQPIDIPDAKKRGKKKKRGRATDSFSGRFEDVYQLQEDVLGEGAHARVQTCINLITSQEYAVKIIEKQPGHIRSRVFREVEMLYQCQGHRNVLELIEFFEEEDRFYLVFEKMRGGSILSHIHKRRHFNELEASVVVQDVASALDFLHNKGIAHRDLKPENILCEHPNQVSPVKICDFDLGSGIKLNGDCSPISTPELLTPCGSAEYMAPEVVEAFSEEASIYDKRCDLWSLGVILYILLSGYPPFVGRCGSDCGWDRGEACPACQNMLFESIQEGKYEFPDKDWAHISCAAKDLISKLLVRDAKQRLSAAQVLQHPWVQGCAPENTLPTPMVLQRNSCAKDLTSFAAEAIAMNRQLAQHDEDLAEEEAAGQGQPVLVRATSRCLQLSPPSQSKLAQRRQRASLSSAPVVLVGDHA
row,Structure (SMILES),residual activity [%]
1,CO[C@H]1C[C@@H]2CC[C@@H](C)[C@@](O)(O2)C(=O)C(=O)N2CCCC[C@H]2C(=O)O[C@H]([C@H](C)C[C@@H]2CC[C@@H](O)[C@H](OC)C2)CC(=O)[C@H](C)/C=C(\C)[C@@H](O)[C@@H](OC)C(=O)[C@H](C)C[C@H](C)/C=C/C=C/C=C/1C,88
2,Nc1nc(Nc2ccc(S(N)(=O)=O)cc2)nn1C(=S)Nc1c(F)cccc1F,14
3,O=C1NC(=O)/C(=C\c2ccc3nccnc3c2)S1,28
4,COc1ccc(CNc2nc(N(CCO)CCO)nc3c2ncn3C(C)C)cc1,100
5,COc1ccc(C(=O)Nc2sc3c(c2C(N)=O)CCCC3)cc1OC,82
6,O=C(Nc1cccc(Nc2cc(Nc3cccc(C(F)(F)F)c3)ncn2)c1)C1CC1,9
7,Oc1ccc(Nc2nc(-c3ccc(Cl)cc3)cs2)cc1,80
8,COc1ccc(OC)c2c(=S)c3ccccc3[nH]c12,77
9,O=C1Nc2cc(Br)ccc2/C1=C1/Nc2ccccc2/C1=N\O,77
10,Nc1cccc(-c2cc3c(Oc4cccc(O)c4)ncnc3[nH]2)c1,20
11,Oc1n[nH]c2nnc(-c3c(-c4ccccc4)nn4ccccc34)cc12,99
12,COc1cccc(-c2cc(=O)c3ccccc3o2)c1N,113
13,Cc1nc2cc3nc(-c4cccs4)cnc3cc2n1C,37
14,O=Nc1c(-c2c(O)[nH]c3ccccc23)[nH]c2ccccc12,18
15,O=C1c2ccccc2-[n+]2ccc3c([nH]c4ccccc43)c21,42
16,CNc1cc2c(Nc3cccc(Br)c3)ncnc2cn1,12
